Test results published in PubChem BioAssay (NCATS).

biological target: Glucocorticoid receptor (Homo sapiens) (UniProt P04150); assay: GR-EFC Redistribution (AID 451); details: CHO-K1 GR-EFC translocation, beta-gal luminescence, 2 h
How it was run: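 CHO-K1 cells stably expressing nuclear-localized β-gal enzyme acceptor and GR fused C-terminally to the enzyme donor fragment; ligand-driven nuclear translocation restores β-gal by complementation. Compounds titrated up to 46 uM final, 2 h at 37 °C; luminescence read.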
Potency means the concentration at half of the fitted maximal effect.

Sequence of Glucocorticoid receptor (Homo sapiens) (P04150 whole entry, looked up, the tested form may be a part): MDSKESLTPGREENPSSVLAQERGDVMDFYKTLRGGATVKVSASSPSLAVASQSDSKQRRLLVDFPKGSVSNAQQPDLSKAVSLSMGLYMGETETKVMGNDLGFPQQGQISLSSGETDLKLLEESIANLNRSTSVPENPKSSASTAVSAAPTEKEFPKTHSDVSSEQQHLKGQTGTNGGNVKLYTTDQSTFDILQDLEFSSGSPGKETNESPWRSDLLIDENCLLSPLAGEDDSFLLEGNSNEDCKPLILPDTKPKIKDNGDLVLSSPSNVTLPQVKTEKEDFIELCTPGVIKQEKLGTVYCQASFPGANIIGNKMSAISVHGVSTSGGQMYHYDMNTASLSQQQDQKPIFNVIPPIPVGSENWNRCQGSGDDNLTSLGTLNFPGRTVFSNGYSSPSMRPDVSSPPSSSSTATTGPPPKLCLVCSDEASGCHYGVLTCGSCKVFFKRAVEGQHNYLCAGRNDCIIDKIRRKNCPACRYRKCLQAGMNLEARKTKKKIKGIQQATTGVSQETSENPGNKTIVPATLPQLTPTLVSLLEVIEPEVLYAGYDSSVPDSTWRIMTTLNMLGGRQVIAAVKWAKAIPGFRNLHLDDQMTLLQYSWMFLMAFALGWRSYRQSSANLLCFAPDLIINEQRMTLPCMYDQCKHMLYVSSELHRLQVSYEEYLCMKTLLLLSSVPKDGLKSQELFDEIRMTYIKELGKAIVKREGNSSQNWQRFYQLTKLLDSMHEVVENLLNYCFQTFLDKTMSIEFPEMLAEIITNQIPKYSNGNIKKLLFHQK

Potency, inactive:
NCCC[C@@H](CC(=O)N[C@@H]1CCCC[C@H]1C(=O)N[C@H](CC(=O)N[C@@H](CCC(=O)O)CC(=O)O)Cc1c[nH]c2ccccc12)NC(=O)C[C@H](Cc1c[nH]c2ccccc12)NC(=O)[C@@H]1CCCC[C@H]1N > 46 µM
CC(C)[C@@H](CC(=O)N[C@@H]1CCCC[C@H]1C(=O)N[C@H](CC(=O)N[C@@H](CCC(=O)O)CC(=O)O)Cc1c[nH]c2ccccc12)NC(=O)C[C@H](Cc1ccccc1)NC(=O)[C@@H]1CCCC[C@H]1N > 46 µM
CC(C)C[C@@H](CC(=O)N[C@H](CC(=O)N[C@@H]1CCCC[C@H]1C(=O)N[C@H](CC(=O)N[C@@H](CCC(=O)O)CC(=O)O)Cc1c[nH]c2ccccc12)C(C)C)NC(=O)[C@@H]1CNCC[C@H]1N > 46 µM
CC(C)[C@@H](CC(=O)N[C@@H]1CCCC[C@H]1C(=O)N[C@H](CC(=O)N[C@@H](CCC(=O)O)CC(=O)O)Cc1c[nH]c2ccccc12)NC(=O)C[C@H](Cc1c[nH]c2ccccc12)NC(=O)[C@@H]1CNCC[C@H]1N > 46 µM
CC(C)C[C@@H](CC(=O)N[C@@H](CCCN)CC(=O)N[C@@H]1CCCC[C@H]1C(=O)N[C@H](CC(=O)N[C@@H](CCC(=O)O)CC(=O)O)Cc1ccccc1)NC(=O)[C@@H]1CNCC[C@H]1N > 46 µM
CC(C)[C@@H](CC(=O)N[C@@H]1CCNC[C@H]1C(=O)N[C@H](CC(=O)N[C@@H](CCC(=O)O)CC(=O)O)Cc1c[nH]c2ccccc12)NC(=O)C[C@H](CO)NC(=O)[C@@H]1CNCC[C@H]1N > 46 µM
CC(C)C[C@@H](CC(=O)N[C@@H](CCCN)CC(=O)N[C@@H]1CCCC[C@H]1C(=O)N[C@H](CC(=O)N[C@@H](CCC(=O)O)CC(=O)O)CC(C)C)NC(=O)[C@@H]1CCCC[C@H]1N > 46 µM
CC(C)C[C@@H](CC(=O)N[C@H](CC(=O)N[C@@H]1CCNC[C@H]1C(=O)N[C@H](CC(=O)N[C@@H](CCC(=O)O)CC(=O)O)Cc1c[nH]c2ccccc12)C(C)C)NC(=O)[C@@H]1CNCC[C@H]1N > 46 µM
O=C1C=CC2=C3c4cc(O)c(O)cc4C[C@@]3(O)COC2=C1O > 46 µM
NCCC[C@@H](CC(=O)N[C@@H]1CCCC[C@H]1C(=O)N[C@H](CC(=O)N[C@@H](CCC(=O)O)CC(=O)O)Cc1c[nH]c2ccccc12)NC(=O)C[C@H](Cc1ccccc1)NC(=O)[C@@H]1CNCC[C@H]1N > 46 µM
CC(C)C[C@@H](CC(=O)N[C@@H](CCCN)CC(=O)N[C@@H]1CCNC[C@H]1C(=O)N[C@H](CC(=O)N[C@@H](CCC(=O)O)CC(=O)O)Cc1c[nH]c2ccccc12)NC(=O)[C@@H]1CNCC[C@H]1N > 46 µM
NCCC[C@@H](CC(=O)N[C@@H]1CCNC[C@H]1C(=O)N[C@H](CC(=O)N[C@@H](CCC(=O)O)CC(=O)O)Cc1c[nH]c2ccccc12)NC(=O)C[C@H](Cc1c[nH]c2ccccc12)NC(=O)[C@@H]1CNCC[C@H]1N > 46 µM
NCCC[C@@H](CC(=O)N[C@@H]1CCNC[C@H]1C(=O)N[C@H](CC(=O)N[C@@H](CCC(=O)O)CC(=O)O)Cc1c[nH]c2ccccc12)NC(=O)C[C@H](Cc1ccccc1)NC(=O)[C@@H]1CNCC[C@H]1N > 46 µM
CC(C)C[C@@H](CC(=O)N[C@@H](CCC(=O)O)CC(=O)O)NC(=O)[C@@H]1CCCC[C@H]1NC(=O)C[C@H](CCCN)NC(=O)C[C@H](Cc1c[nH]c2ccccc12)NC(=O)[C@@H]1CNCC[C@H]1N > 46 µM
COc1cc(/C=C\C(=O)N2CCCCC2=O)cc(OC)c1OC > 46 µM
NCCC[C@@H](CC(=O)N[C@@H]1CCCC[C@H]1C(=O)N[C@H](CC(=O)N[C@@H](CCC(=O)O)CC(=O)O)Cc1ccccc1)NC(=O)C[C@H](CO)NC(=O)[C@@H]1CNCC[C@H]1N > 46 µM
NCCC[C@@H](CC(=O)N[C@@H]1CCNC[C@H]1C(=O)N[C@H](CC(=O)N[C@@H](CCC(=O)O)CC(=O)O)Cc1c[nH]c2ccccc12)NC(=O)C[C@H](CO)NC(=O)[C@@H]1CNCC[C@H]1N > 46 µM
COc1cc(/C=C\C(=O)CC(=O)/C=C\c2ccc(O)c(OC)c2)ccc1O > 46 µM
CC(C)[C@@H](CC(=O)N[C@@H]1CCCC[C@H]1C(=O)N[C@H](CC(=O)N[C@@H](CCC(=O)O)CC(=O)O)Cc1ccccc1)NC(=O)C[C@H](CO)NC(=O)[C@@H]1CNCC[C@H]1N > 46 µM
CC(C)C[C@@H](CC(=O)N[C@@H](CCC(=O)O)CC(=O)O)NC(=O)[C@@H]1CNCC[C@H]1NC(=O)C[C@@H](NC(=O)C[C@H](Cc1c[nH]c2ccccc12)NC(=O)[C@@H]1CCCC[C@H]1N)C(C)C > 46 µM
CC(C)C[C@@H](CC(=O)N[C@@H](CCCN)CC(=O)N[C@@H]1CCCC[C@H]1C(=O)N[C@H](CC(=O)N[C@@H](CCC(=O)O)CC(=O)O)Cc1c[nH]c2ccccc12)NC(=O)[C@@H]1CCCC[C@H]1N > 46 µM
CC(C)C[C@@H](CC(=O)N[C@@H](CCC(=O)O)CC(=O)O)NC(=O)[C@@H]1CCCC[C@H]1NC(=O)C[C@H](CCCN)NC(=O)C[C@H](CO)NC(=O)[C@@H]1CCCC[C@H]1N > 46 µM
CC(C)[C@@H](CC(=O)N[C@@H]1CCNC[C@H]1C(=O)N[C@H](CC(=O)N[C@@H](CCC(=O)O)CC(=O)O)Cc1c[nH]c2ccccc12)NC(=O)C[C@H](Cc1c[nH]c2ccccc12)NC(=O)[C@@H]1CNCC[C@H]1N > 46 µM
CC(C)C[C@@H](CC(=O)N[C@@H](CCC(=O)O)CC(=O)O)NC(=O)[C@@H]1CNCC[C@H]1NC(=O)C[C@@H](NC(=O)C[C@H](Cc1c[nH]c2ccccc12)NC(=O)[C@@H]1CNCC[C@H]1N)C(C)C > 46 µM
CC(C)C[C@@H](CC(=O)N[C@H](CC(=O)N[C@@H]1CCCC[C@H]1C(=O)N[C@H](CC(=O)N[C@@H](CCC(=O)O)CC(=O)O)CC(C)C)C(C)C)NC(=O)[C@@H]1CNCC[C@H]1N > 46 µM
NCCC[C@@H](CC(=O)N[C@@H]1CCNC[C@H]1C(=O)N[C@H](CC(=O)N[C@@H](CCC(=O)O)CC(=O)O)Cc1ccccc1)NC(=O)C[C@H](Cc1ccccc1)NC(=O)[C@@H]1CNCC[C@H]1N > 46 µM
CC(C)C[C@@H](CC(=O)N[C@@H](CCC(=O)O)CC(=O)O)NC(=O)[C@@H]1CCCC[C@H]1NC(=O)C[C@@H](NC(=O)C[C@H](CO)NC(=O)[C@@H]1CNCC[C@H]1N)C(C)C > 46 µM
CC(C)[C@@H](CC(=O)N[C@@H]1CCNC[C@H]1C(=O)N[C@H](CC(=O)N[C@@H](CCC(=O)O)CC(=O)O)Cc1ccccc1)NC(=O)C[C@H](CO)NC(=O)[C@@H]1CCCC[C@H]1N > 46 µM
NCCC[C@@H](CC(=O)N[C@@H]1CCNC[C@H]1C(=O)N[C@H](CC(=O)N[C@@H](CCC(=O)O)CC(=O)O)Cc1c[nH]c2ccccc12)NC(=O)C[C@H](CO)NC(=O)[C@@H]1CCCC[C@H]1N > 46 µM
NCCC[C@@H](CC(=O)N[C@@H]1CCCC[C@H]1C(=O)N[C@H](CC(=O)N[C@@H](CCC(=O)O)CC(=O)O)Cc1c[nH]c2ccccc12)NC(=O)C[C@H](CO)NC(=O)[C@@H]1CNCC[C@H]1N > 46 µM
CC(C)[C@@H](CC(=O)N[C@@H]1CCNC[C@H]1C(=O)N[C@H](CC(=O)N[C@@H](CCC(=O)O)CC(=O)O)Cc1ccccc1)NC(=O)C[C@H](CO)NC(=O)[C@@H]1CNCC[C@H]1N > 46 µM
CC(C)C[C@@H](CC(=O)N[C@@H](CCC(=O)O)CC(=O)O)NC(=O)[C@@H]1CCCC[C@H]1NC(=O)C[C@@H](NC(=O)C[C@H](CO)NC(=O)[C@@H]1CCCC[C@H]1N)C(C)C > 46 µM
CC(C)[C@@H](CC(=O)N[C@@H]1CCNC[C@H]1C(=O)N[C@H](CC(=O)N[C@@H](CCC(=O)O)CC(=O)O)Cc1c[nH]c2ccccc12)NC(=O)C[C@H](Cc1c[nH]c2ccccc12)NC(=O)[C@@H]1CCCC[C@H]1N > 46 µM
CC(C)C[C@@H](CC(=O)N[C@H](CC(=O)N[C@@H]1CCCC[C@H]1C(=O)N[C@H](CC(=O)N[C@@H](CCC(=O)O)CC(=O)O)CC(C)C)C(C)C)NC(=O)[C@@H]1CCCC[C@H]1N > 46 µM
